From PubChem BioAssay
Active and inactive are the calls of the source.

Columns and labels:
[1] = small molecules captured by biotinylated probe aFSTL3 – biochemical, small-molecule microarray, fluorescence 635/667, stem cell growth factor project, primary screen (AID 1064); conditions: higher = more signal;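 note: measures binding of the biotinylated anti-FSTL3 antibody to printed compounds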
[2] = binders from COS7 lysate, DM2A8 probe, primary screen, torsin A project, cell lysate, small-molecule microarray, fluorescence 635/667 (AID 1065); conditions: higher = more signal, COS7 lysate expressing mutant human TOR1A
[3] = small molecules captured by biotinylated probe aFGF2 – biochemical, small-molecule microarray, fluorescence 635/667, stem cell growth factor project, primary screen (AID 1067); conditions: higher = more signal;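 note: measures binding of biotinylated aFGF2 protein to printed compounds on slides; z-score merges feature fluorescence and signal-to-noise across triplicate slides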
[4] = small molecules captured by biotinylated probe aFGF10 – biochemical, small-molecule microarray, fluorescence 635/667, stem cell growth factor project, primary screen (AID 1071); conditions: higher = more signal;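 note: score merges 667 nm spot intensity and signal to noise from triplicate slides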
[5] = molecular target: Neurogenic locus notch homolog protein 2 (Homo sapiens) (UniProt Q04721); test: small molecules binding Notch2 protein – biochemical, small-molecule microarray, 635 nm fluorescence, stem cell growth factors, primary screen (AID 1073); conditions: higher = more signal
[6] = molecular target: Pro-neuregulin-1, membrane-bound isoform (Homo sapiens) (UniProt Q02297); test: small molecules binding neuregulin-1 protein – biochemical, small-molecule microarray, fluorescence 635/667, psychiatric disease protein project, primary screen (AID 1075); conditions: NRG1 binding, 635 nm fluorescence, higher = more signal;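 note: score combines 667 nm spot fluorescence with signal to noise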
[7] = tested on: Neuregulin-1 EGF-like domain; test: small molecules binding NRG1 EGF domain – biochemical, small-molecule microarray, 635 nm fluorescence, primary screen (AID 1081); conditions: higher = more signal;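 note: binding of the protein to compounds printed on small-molecule microarray slides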
[8] = FRG1 expression reporter modulators in myotubes – cell-based, C2C12 myotubes, firefly/Renilla luciferase, luminescence, FRG1 inhibition for FSHD, primary screen (AID 1084); conditions: FRG1 promoter luciferase, higher = more signal, called active from +8 up or from −8 down
[9] = small molecules captured by biotinylated probe aFST – biochemical, small-molecule microarray, fluorescence 635/667, stem cell growth factor project, primary screen (AID 1086); conditions: higher = more signal;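 note: score merges 667 nm fluorescence with signal-to-noise of each printed compound spot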
[10] = binders of probe aHhip on microarray, primary screen, stem cell growth factor project, biochemical, small-molecule microarray, fluorescence 635/667 (AID 1087); conditions: higher = more signal;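 note: score merges spot fluorescence at 667nm with spot signal to noise ratio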

Sequence of Neurogenic locus notch homolog protein 2 (Homo sapiens) (Q04721 whole entry, looked up, canonical isoform): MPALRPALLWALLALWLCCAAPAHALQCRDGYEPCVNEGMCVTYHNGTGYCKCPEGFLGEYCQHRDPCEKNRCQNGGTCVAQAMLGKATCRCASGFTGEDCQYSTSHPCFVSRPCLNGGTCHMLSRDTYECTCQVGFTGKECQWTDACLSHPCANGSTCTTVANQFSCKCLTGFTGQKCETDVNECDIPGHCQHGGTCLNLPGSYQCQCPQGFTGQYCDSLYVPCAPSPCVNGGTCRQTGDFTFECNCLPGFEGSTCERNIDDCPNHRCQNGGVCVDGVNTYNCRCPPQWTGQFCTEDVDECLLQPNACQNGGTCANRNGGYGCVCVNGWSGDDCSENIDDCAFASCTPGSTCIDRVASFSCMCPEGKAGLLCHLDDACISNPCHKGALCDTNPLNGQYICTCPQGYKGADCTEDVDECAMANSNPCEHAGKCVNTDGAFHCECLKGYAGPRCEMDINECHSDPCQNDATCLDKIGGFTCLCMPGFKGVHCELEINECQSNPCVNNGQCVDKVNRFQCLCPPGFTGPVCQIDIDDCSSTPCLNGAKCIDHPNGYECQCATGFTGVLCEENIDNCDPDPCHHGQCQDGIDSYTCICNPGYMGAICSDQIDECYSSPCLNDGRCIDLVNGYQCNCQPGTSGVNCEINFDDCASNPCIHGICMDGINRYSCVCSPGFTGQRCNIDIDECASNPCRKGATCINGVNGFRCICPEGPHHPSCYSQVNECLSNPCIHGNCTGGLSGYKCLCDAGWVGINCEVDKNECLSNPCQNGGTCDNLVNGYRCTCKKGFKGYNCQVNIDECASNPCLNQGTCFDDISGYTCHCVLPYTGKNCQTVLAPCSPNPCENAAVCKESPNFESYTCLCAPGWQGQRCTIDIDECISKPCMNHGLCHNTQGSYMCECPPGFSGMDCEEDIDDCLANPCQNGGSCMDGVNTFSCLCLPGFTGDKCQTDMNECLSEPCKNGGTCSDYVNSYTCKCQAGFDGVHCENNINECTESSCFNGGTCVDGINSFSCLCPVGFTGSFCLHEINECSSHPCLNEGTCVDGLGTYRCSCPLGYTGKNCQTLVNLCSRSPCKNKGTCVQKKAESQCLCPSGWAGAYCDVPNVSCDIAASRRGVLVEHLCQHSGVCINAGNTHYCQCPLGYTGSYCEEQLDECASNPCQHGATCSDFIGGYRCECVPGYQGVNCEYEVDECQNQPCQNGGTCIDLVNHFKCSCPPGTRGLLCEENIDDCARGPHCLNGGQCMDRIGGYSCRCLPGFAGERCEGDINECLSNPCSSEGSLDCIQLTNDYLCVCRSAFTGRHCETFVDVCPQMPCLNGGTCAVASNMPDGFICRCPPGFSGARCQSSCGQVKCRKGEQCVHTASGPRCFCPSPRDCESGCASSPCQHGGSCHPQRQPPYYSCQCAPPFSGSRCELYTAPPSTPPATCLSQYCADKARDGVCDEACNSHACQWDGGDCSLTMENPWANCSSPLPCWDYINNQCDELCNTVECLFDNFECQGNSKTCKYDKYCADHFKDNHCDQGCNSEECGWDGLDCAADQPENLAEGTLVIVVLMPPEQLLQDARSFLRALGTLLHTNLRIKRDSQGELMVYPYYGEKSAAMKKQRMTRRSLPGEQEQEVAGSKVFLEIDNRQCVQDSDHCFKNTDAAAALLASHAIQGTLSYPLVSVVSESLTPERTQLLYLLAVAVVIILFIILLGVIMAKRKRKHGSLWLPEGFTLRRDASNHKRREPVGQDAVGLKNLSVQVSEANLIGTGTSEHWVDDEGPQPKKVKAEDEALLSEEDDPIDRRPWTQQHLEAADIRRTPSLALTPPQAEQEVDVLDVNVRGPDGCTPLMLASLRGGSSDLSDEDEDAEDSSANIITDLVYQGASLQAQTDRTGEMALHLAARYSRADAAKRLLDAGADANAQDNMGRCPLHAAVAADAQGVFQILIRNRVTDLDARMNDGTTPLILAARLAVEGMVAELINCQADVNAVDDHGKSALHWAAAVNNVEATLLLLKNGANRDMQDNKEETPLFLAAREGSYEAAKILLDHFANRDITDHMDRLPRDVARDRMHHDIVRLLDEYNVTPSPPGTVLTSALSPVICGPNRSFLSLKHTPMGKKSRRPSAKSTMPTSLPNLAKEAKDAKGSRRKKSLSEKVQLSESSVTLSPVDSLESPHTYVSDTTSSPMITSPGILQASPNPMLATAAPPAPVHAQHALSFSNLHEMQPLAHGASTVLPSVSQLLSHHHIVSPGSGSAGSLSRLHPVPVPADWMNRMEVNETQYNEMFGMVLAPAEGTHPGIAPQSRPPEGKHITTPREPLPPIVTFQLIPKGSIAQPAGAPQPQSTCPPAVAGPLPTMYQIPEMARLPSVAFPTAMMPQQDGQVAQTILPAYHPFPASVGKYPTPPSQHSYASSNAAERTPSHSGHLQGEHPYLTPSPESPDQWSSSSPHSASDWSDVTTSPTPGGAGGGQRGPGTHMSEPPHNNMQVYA
Sequence of Pro-neuregulin-1, membrane-bound isoform (Homo sapiens) (Q02297 whole entry, looked up, the tested form may be a part, canonical isoform): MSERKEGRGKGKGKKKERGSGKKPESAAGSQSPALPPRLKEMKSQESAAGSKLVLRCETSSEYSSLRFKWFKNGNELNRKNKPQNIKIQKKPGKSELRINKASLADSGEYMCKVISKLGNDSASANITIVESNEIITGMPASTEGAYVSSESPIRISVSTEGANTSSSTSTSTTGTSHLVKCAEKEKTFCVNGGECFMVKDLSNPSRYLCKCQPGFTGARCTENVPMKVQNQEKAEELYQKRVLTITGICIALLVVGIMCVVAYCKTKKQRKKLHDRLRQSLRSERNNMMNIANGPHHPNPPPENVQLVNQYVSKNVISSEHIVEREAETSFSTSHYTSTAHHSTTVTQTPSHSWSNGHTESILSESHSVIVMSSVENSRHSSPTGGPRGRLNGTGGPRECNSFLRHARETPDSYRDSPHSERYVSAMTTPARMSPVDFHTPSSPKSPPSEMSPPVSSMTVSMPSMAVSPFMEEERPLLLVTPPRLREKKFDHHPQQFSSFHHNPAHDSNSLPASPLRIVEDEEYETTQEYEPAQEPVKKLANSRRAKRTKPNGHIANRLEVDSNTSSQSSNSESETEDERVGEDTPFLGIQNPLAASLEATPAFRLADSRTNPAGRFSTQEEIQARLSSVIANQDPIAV

| SMILES | composite z-score [1] | composite z-score [2] | composite z-score [3] | composite z-score [4] | composite z-score [5] | composite z-score [6] | composite z-score [7] | z-score [8] | composite z-score [9] | composite z-score [10] |
| --- | --- | --- | --- | --- | --- | --- | --- | --- | --- | --- |
| O=C1C2C=CC(C(O)c3cccc4ccccc34)N(n3cnnc3)C2C(=O)N1Cc1ccccc1 (stereo not given) | 1.45 | 0.0748 | 0.737 | 0.774 | 0.309 | 0.704 | 0.821 | -0.259 (inactive) | 1.8 | 0.506 |
| COCC1C2CC[C@H]3C(OCc4ccc(F)cc4C(F)(F)F)OC[C@]4(C)[C@H]3C2=C(CN4C(=O)OC(C)(C)C)[C@H](C)C1COC (stereo not given in full) | 0.409 | 0.0838 | 0.0807 | 0.224 | 1.58 | 2.05 | 0.782 | -0.255 (inactive) | 0.945 | -0.0672 |
| COc1ccc(C(=O)Nc2cccc(CN3C(=O)[C@@]4(O[C@@H](CCn5cc([C@H](O)c6ccccc6)nn5)[C@H]([Si](C)(C)c5ccc(OC)cc5)[C@H]4C)c4ccccc43)c2)cc1 | 0.395 | -0.559 | -0.123 | 0.335 | 0.336 | 0.838 | 1.14 | -1.47 (inactive) | 0.179 | 0.0373 |
| CCN(CC)c1ccc(N2CC=CC34O[C@@H]5/C=C\CCC(C)OC(=O)C5[C@H]3C(=O)N(CCCCCCO)[C@@H]4C2=O)cc1 (stereo not given in full) | 0.142 | 0.19 | -0.0766 | 0.69 | -0.498 | 0.374 | 1.4 | 0.316 (inactive) | -0.32 | 0.0373 |
| [N-]=[N+]=NCc1ccccc1[C@@H]1OC(c2ccc(OCCCO)cc2)=N[C@]1(Cc1ccccc1)C(=O)O | 0.221 | 0.163 | 0.0909 | 1.04 | 0.526 | 1.57 | 1.25 | 2.29 (inactive) | 0.461 | -0.0581 |
| C=C[C@H](OC)[C@@H](OC(=O)Nc1ccc(SC)cc1)c1ccc(OCCO)cc1 | 0.0168 | 0.594 | -0.0307 | 0.778 | -0.21 | 0.121 | 1.41 | 5.3 (inactive) | -0.0503 | -0.249 |
| Cc1ccc(S[C@]2(C(=O)NCCCN(C)C)CC(=O)N(C(C)C)[C@@H]2c2ccc(CO)cc2I)cc1 | 0.052 | -0.54 | -0.0954 | -0.238 | -0.373 | 0.994 | 0.861 | -0.312 (inactive) | -0.152 | -0.354 |
| [N-]=[N+]=Nc1ccccc1[C@H]1OC(c2ccc(OCCCO)cc2)=N[C@@]1(CCS(=O)(=O)c1ccccc1)C(=O)N1CCOCC1 | 1.84 | 0.962 | 0.45 | 1.13 | 1.7 | 1.66 | 1.27 | 5.15 (inactive) | 1.53 | -0.372 |
| C=C[C@@H](C)[C@@H](OC(=O)Nc1ccc(OC)cc1)c1ccc(O)c2ccccc12 | -0.262 | 0.173 | -0.0423 | 0.245 | -0.11 | 0.543 | 1.03 | 2.58 (inactive) | 0.105 | -0.128 |
| C=CCC(OC(C)=O)[C@@H]1[C@@H](N(Cc2ccc(-c3cccc(C(F)(F)F)c3)o2)C(=O)Cc2ccc(OC)cc2)c2cc(OCCCO)ccc2N1C(=O)Cc1ccc(OC)cc1 (stereo not given in full) | -0.0741 | 0.185 | -0.0739 | -0.118 | -0.17 | 0.783 | -0.92 | 0.0712 (inactive) | -0.239 | -0.16 |
| O=c1cccc(-c2ccc3ccccc3c2)o1 | 0.636 | -0.0452 | 0.114 | -0.183 | -0.383 | -0.288 | -0.602 | 7.42 (inactive) | 0.389 | -0.0022 |
| Cc1ccc(S[C@]2(C(=O)NCCCN(C)C)CC(=O)N(Cc3ccccc3)[C@@H]2c2ccc(CO)cc2)cc1 | 1.15 | -0.533 | -0.145 | -0.193 | -1.24 | -0.234 | -1.11 | -1.76 (inactive) | -0.101 | -0.409 |
| [N-]=[N+]=NCc1ccccc1[C@H]1OC(c2ccc(OCCCO)cc2)=N[C@@]1(Cc1ccccc1)C(=O)O | 0.227 | 0.325 | -0.0586 | 0.345 | 0.653 | 1.1 | 0.97 | 1.82 (inactive) | 0.554 | -0.0994 |
